The whole screen tested about 1,400 compounds, of which about 100 (7.1%) were called active. No rule for the calls is given here. A selection follows. Entries with a potency or affinity are not part of this list.

The nature of the assay: viability loss in Vero cells – cell-based, plate reader, cherry-pick samples, cytotoxicity control, dose response (AID 687020).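 Also: compounds incubated with cells for three days before luminescence read.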 To be noted: series mostly up to 19.5 µM; activity change, negative = toxicity: at the top concentration.
As to `CCOC(=O)C1=C(CS(=O)(=O)c2ccc(C)cc2)NC(=O)NC1c1cc(OC)c(O)c(OC)c1` (stereo not drawn), the “activity change, negative = toxicity” value was -12.2% (inactive).
On to `COc1ccccc1Cn1c(=S)[nH]c2cc(C(=O)N3CC(C)CC(C)C3)ccc2c1=O` (stereo not drawn), for which the “activity change, negative = toxicity” value was -7.03% (inactive).
Next, `COc1ccccc1CNC(=O)CCCN1C(=O)NC2(CCCC2)C1=O`: 8.3% (inactive).
With `CCc1ccc(NC(=O)COc2ccc3c(c2)OCO3)cc1`, the “activity change, negative = toxicity” value is 0.187% (inactive).
Next, `CC1CCc2sc(C(=O)NN=C3CCCC3)cc2C1` (stereo not drawn): -34.2% (inactive); `CC(C)c1ccc(NC(=O)[C@H](NC(=O)[C@@H]2Cc3ccccc3CN2)c2ccccc2)cc1`: -3.41% (inactive).
The figure for `COc1ccc(S(=O)(=O)N2CCC(C(=O)N[C@H](C(=O)NCc3ccccc3)C(C)C)CC2)cc1` is -4.44% (inactive).
For `COc1ccc(NC(=O)Nc2cccc3c2O[C@H](CN(C)C(=O)NC2CCCCC2)[C@H](C)CN([C@@H](C)CO)C3=O)cc1`, the “activity change, negative = toxicity” value is -6.07% (inactive).
The figure for `CCCNC(=O)N1[C@H](CO)[C@H](c2ccccc2)[C@@H]1CNC(=O)c1ccc(F)cc1` is -4.36% (inactive); for `COc1ccc(S(=O)(=O)N2CCCCCC2)cc1NC(=O)Cc1cccc(C(F)(F)F)c1` it is -24.1% (inactive).
Next, `O=C(C1CC1)N1[C@@H](CO)[C@@H]2c3ccccc3NC[C@@H]21`: 5.51% (inactive); `O=C(NCc1ccccc1F)[C@H]1N[C@H]2c3ccc(-c4ccccc4F)c(=O)n3C[C@H]2[C@@H]1CO`: -1.53% (inactive); `C[C@H](NC(=O)[C@H]1N[C@H]2c3ccc(-c4cccnc4)c(=O)n3C[C@H]2[C@@H]1CO)c1ccccc1`: -3.63% (inactive).
The figure for `NC(=O)c1ccccc1NC(=O)COC(=O)C1(c2ccccc2)CC1` is -17.5% (inactive); for `CSCCC(NC(=O)COc1ccccc1)C(=O)OCCOc1ccc(C)cc1` (stereo not drawn) it is 6.81% (inactive).
With `Cc1cccc(OCC(=O)Nc2ccc(N3CCN(C(=O)c4ccccc4)CC3)cc2)c1C`, the “activity change, negative = toxicity” value is 10.4% (inactive).
`COc1cc(OC)cc(C(=O)Nc2ccc(N3CCN(C(=O)c4cccs4)CC3)cc2)c1`: the “activity change, negative = toxicity” value was -4.09% (inactive).
The figure for `C/C(CC(=O)Nc1ccc(Cl)c(Cl)c1)=N\NC(=O)Cc1ccccc1` is -7.86% (inactive).
The figure for `COc1ccc(S(=O)(=O)Nc2cccc3c2O[C@@H](CN(C)S(C)(=O)=O)[C@@H](C)CN([C@@H](C)CO)C3=O)cc1` is 0.077% (inactive); for `CCC(C)c1ccc(NC(=O)NCCN2CCCCC2)cc1` (stereo not drawn) it is 1.83% (inactive); for `OC(CSc1nnnn1-c1ccccc1)Cn1c2ccccc2c2ccccc21` (stereo not drawn) it is -0.493% (inactive).
`C[C@@H]1CCCCO[C@H](CN(C)S(=O)(=O)c2ccccc2)[C@@H](C)CN([C@@H](C)CO)C(=O)c2cc(NC(=O)c3ccncc3)ccc2O1`: the “activity change, negative = toxicity” value is -4.56% (inactive).
With `CCC(N=c1cc(-c2ccc(OC)c(OC)c2)oc2ccc(C)cc12)C(=O)O` (stereo not drawn), the “activity change, negative = toxicity” value is -4.53% (inactive).
The figure for `CN(C)S(=O)(=O)N1CCC(Oc2ccc(C(=O)N3CCCCCCC3)cc2)CC1` is -12.7% (inactive).
In the case of `O=C(NCC1CC1)c1onc(CSc2ccc(F)c(F)c2)c1C(=O)NCC1CC1`, the “activity change, negative = toxicity” value was -19.6% (inactive).
Next, `O=C(O)CCCCCCCCc1cn(CCc2c[nH]c3ccccc23)nn1`: -16.8% (inactive); `COc1ccc(CC(=O)NC2CCCCCC2)c(OC)c1`: 1.36% (inactive).
The figure for `COc1ccc(S(=O)(=O)N2CCN(CC(=O)NC3CC3)CC2)cc1` is -3.01% (inactive); for `CC12CCC(=O)N1C(C(=O)Nc1nc(-c3ccccc3)cs1)CS2` (stereo not drawn) it is -7.4% (inactive).
The figure for `C[C@@H]1CCCCO[C@H](CN(C)S(C)(=O)=O)[C@@H](C)CN([C@H](C)CO)C(=O)c2cc(NC(=O)CCC(F)(F)F)ccc2O1` is 1.17% (inactive); for `O=C(Cn1cnc2c(NCc3ccccc3)ncnc21)NCC1CCCO1` (stereo not drawn) it is -2.83% (inactive); for `CCCN1Cc2cccc(C(=O)Nc3ccc4c(c3)OCCO4)c2C1=O` it is 3.48% (inactive).
As for `Cn1cc([C@]2(O)C(=O)Nc3ccccc32)c2ccccc21`, the “activity change, negative = toxicity” value is -7.51% (inactive).
Take `CN1c2ccc(Br)cc2[C@@H]2[C@@H](CCN2S(=O)(=O)c2ccccc2)[C@H]1CO`: the “activity change, negative = toxicity” value was 0.13% (inactive).
The figure for `Cc1ccccc1NS(=O)(=O)c1ccc(S(=O)(=O)N2CCCC2)cc1` is -42.1% (inactive); for `CCN(CC(=O)Nc1c(F)cccc1F)C(=O)C1CCN(S(=O)(=O)c2ccc(F)cc2)CC1` it is 2.85% (inactive).
The figure for `C/C=C/c1ccc([C@H]2[C@@H](CO)N(C(=O)C3CCC3)[C@@H]2CNC(=O)NC(C)C)cc1` is -1.67% (inactive).
Consider `CC(O)(c1cccc(F)c1)c1nc(/C=C/c2ccccc2)cs1` (stereo not drawn), for which the “activity change, negative = toxicity” value is -3.32% (inactive).
The figure for `CC(OC(=O)c1ccc(O)cc1)C(=O)Nc1nc(-c2ccccc2)cs1` (stereo not drawn) is -36.7% (inactive).
For the compound `COc1ccc(-c2csc(C(O)c3cccc(OC)c3)n2)cc1` (stereo not drawn), the “activity change, negative = toxicity” value is -25.3% (inactive).
Take `N#Cc1cccc(-c2ccc(C3[C@@H]4CN(C(=O)c5cccnc5)C[C@H]3N4)cc2)c1` (stereo partly drawn): the “activity change, negative = toxicity” value is -6.05% (inactive).
Next, `C[C@H](CO)N1C[C@H](C)[C@H](CN(C)C(=O)NC2CCCCC2)Oc2ccc(NC(=O)Cn3cnnn3)cc2C1=O`: 2.13% (inactive); `CCCCCC(=O)N1C[C@@H](O)[C@H](n2cc(COC(=O)c3ccccc3)nn2)C[C@@H]1c1ccc(C)cc1`: -7.23% (inactive).
For the compound `O=C(C1CCCCC1)N1C[C@H](O)[C@@H](n2cc(C3CC3)nn2)C[C@@H]1c1ccccc1`, the “activity change, negative = toxicity” value is -17.1% (inactive).
The figure for `CCc1c(C2CC2)ncn1Cc1cccc(-c2ccccc2)c1` is 5.16% (inactive); for `FC(F)(F)c1nc2ccccc2n1CCNc1nc(CN2CCCCC2)cs1` it is -32.6% (inactive).
Take `CN(C)c1cccc(C(=O)Nc2cc(C(F)(F)F)ccc2-n2cnc3ccccc32)c1`: the “activity change, negative = toxicity” value is 1.15% (inactive).
Next, `O=S1(=O)N[C@@H](Cc2ccccc2)COc2cc(N3CCOCC3)ccc21`: -16.8% (inactive); `COc1ccc(S(=O)(=O)N[C@H]2CC[C@@H](CCNC(=O)CN3CCOCC3)O[C@H]2CO)cc1`: 13% (inactive).
The figure for `COc1ccc(NC(=O)N[C@@H]2CC[C@@H](CCNS(=O)(=O)c3cccc(Cl)c3)O[C@@H]2CO)cc1` is -4.64% (inactive).
The figure for `c1ccc(-c2cn(C[C@H]3CC[C@@H]([C@@H]4CC[C@H](Cn5cc(-c6ccccc6)nn5)O4)O3)nn2)cc1` is 3.79% (inactive); for `O=C(Cc1cccnc1)N[C@H]1CC[C@@H](CCn2cc(Cc3ccccc3)nn2)O[C@H]1CO` it is 11.9% (inactive).
Consider `O=C(OCc1ccccc1)N1CCCC2CC1c1ccccc12` (stereo not drawn), for which the “activity change, negative = toxicity” value was -4.06% (inactive).
In the case of `CCCCN(C(=O)c1ccc2c(c1)NC(=O)CS2)c1ccccc1`, the “activity change, negative = toxicity” value is -24.6% (inactive).
Next, `CSCCC(NS(=O)(=O)c1cccs1)C(=O)NCc1ccccc1` (stereo not drawn): -12.8% (inactive); `COc1ccc(C)cc1NC(=O)C(c1ccccc1)N1CCN(CC(=O)N2CCOCC2)CC1` (stereo not drawn): -1.07% (inactive); `COc1ccc2c3c(n(C)c2c1)[C@H](CO)N(Cc1ccccc1F)CC31CCN(C(C)=O)CC1`: -3.12% (inactive).
`COCCNC(=O)CCC1CCN(Cc2ccc(-c3ccccc3)cc2)CC1`: the “activity change, negative = toxicity” value is 11.3% (inactive).
The figure for `CN1C(C(=O)NCc2ccc(OC(F)(F)F)cc2)CC2Cn3c(nc4ccccc43)C21` (stereo not drawn) is -7.43% (inactive); for `COc1cccc(CC(=O)OCC(=O)Nc2nnc(-c3ccccc3)o2)c1` it is 2.48% (inactive); for `COc1ccc(C(CNS(=O)(=O)c2ccc(NC(C)=O)c(OC)c2)N2CCCC2)cc1` (stereo not drawn) it is -23.7% (inactive).
The figure for `COc1ccc(C(CNC(=O)CCNC(=O)c2ccc(Br)cc2)N2CCOCC2)cc1` (stereo not drawn) is -7.55% (inactive).
Consider `CCCCN1C(N)=NC[C@@H]1C(C)O` (stereo partly drawn), for which the “activity change, negative = toxicity” value is -16.1% (inactive).
Consider `O=C(COc1ccccc1)NCC(=O)N/N=C/c1ccc(Br)cc1`, for which the “activity change, negative = toxicity” value was 3.21% (inactive).
The figure for `O=C(CCn1cncn1)N1CCCC(N2CCN(c3ccc(F)cc3)CC2)C1` (stereo not drawn) is -15.2% (inactive); for `CCN(CC)CC(=O)N1CCCC(N2CCN(c3cccc(C(F)(F)F)c3)CC2)C1` (stereo not drawn) it is -15.9% (inactive).
The figure for `O=C(c1cc(C2CC2)on1)N1CCCC(N2CCN(c3cccc(C(F)(F)F)c3)CC2)C1` (stereo not drawn) is 3.52% (inactive).
The figure for `C[C@@H]1CCCCO[C@H](CN(C)Cc2ccc(Cl)c(Cl)c2)[C@H](C)CN([C@@H](C)CO)C(=O)c2cc(NC(=O)c3ccccc3)ccc2O1` is -5.49% [at 21 µM] (inactive).
`O=C(c1ccc2nccnc2c1)N1CCN(c2ccccc2)CC1`: the “activity change, negative = toxicity” value is -11.1% (inactive).
Turning to `O=C(c1cccc(-c2cccc3nccn23)c1)N1CCOCC1`, the “activity change, negative = toxicity” value is 5.83% (inactive).
Turning to `CCCCCCCCN1C(=O)[C@H](CC(=O)NCCC(C)C)C[C@@]2(C(=O)OCC)CCCC=C12`, the “activity change, negative = toxicity” value is -10.3% (inactive).
The figure for `Cn1c(=O)n(C)c2cc(N3CCOCC3)c(NC(=O)c3ccc(F)cc3)cc21` is -1.46% (inactive); for `CCN1CCN(c2ccc(S(=O)(=O)N3CCCCC3)cc2NC(=O)c2ccc(C)c(C)c2)CC1` it is -1.07% (inactive).
Regarding `CNC[C@@H]1OCCCC[C@H](C)Oc2ccc(NS(C)(=O)=O)cc2C(=O)N([C@@H](C)CO)C[C@@H]1C`, the “activity change, negative = toxicity” value is 7.65% (inactive).
Take `C=CCc1ccc(OCCCNCc2ccccc2)c(OC)c1`: the “activity change, negative = toxicity” value was 4.77% (inactive).
The figure for `Cc1cccc(OCCCN2CCC(C(O)(c3ccccc3)c3ccccc3)CC2)c1` is -11.6% (inactive); for `c1ccc(-c2ccc(OCCN3CCOCC3)cc2)cc1` it is -30.8% (inactive); for `CN1CCN(CCOc2ccc(-c3ccccc3)cc2)CC1` it is -3.13% (inactive).
The figure for `CCc1cccc(OCCN2CCCC2)c1` is 7.48% (inactive); for `COc1ccccc1CN1CCCC(N2CCN(c3ccccc3OC)CC2)C1` (stereo not drawn) it is -25.9% (inactive); for `CCc1cc2c(=O)[nH]c(COC)nc2s1` it is -6.45% (inactive).
Consider `CN(C(=O)COC(=O)c1ccc(S(=O)(=O)N2CCOCC2)cc1)c1ccccc1`, for which the “activity change, negative = toxicity” value is -15.2% (inactive).
The figure for `COC(=O)[C@@H]1C[C@H]2CC[C@H](O)C[C@H]2N1Cc1ccc(C(F)(F)F)cc1` is -4.52% (inactive); for `COc1ccc(CNC(=O)C2CC(c3ccc(C(F)(F)F)cc3)=NO2)cc1` (stereo not drawn) it is -24.9% (inactive).
For the compound `Nc1cccc(O)c1`, the “activity change, negative = toxicity” value is -6.53% (inactive).
As for `COc1cc(CNc2nccn3ccnc23)cc(OC)c1`, the “activity change, negative = toxicity” value is -9.02% (inactive).
In the case of `CCc1ccc(OCC(O)CN2CCN(c3ccccc3)CC2)cc1` (stereo not drawn), the “activity change, negative = toxicity” value was -5.9% (inactive).
The figure for `NC(=O)C1CCN(CC(O)COc2ccc(-c3ccccc3)cc2)CC1` (stereo not drawn) is -5.66% (inactive); for `COCC#Cc1ccc2c(c1)O[C@@H](CN(C)C(=O)Nc1ccccc1F)[C@H](C)CN([C@@H](C)CO)S2(=O)=O` it is 0.743% (inactive).
The figure for `C[C@H]1CN([C@@H](C)CO)C(=O)Cc2cc(NC(=O)CCCCCC(=O)Nc3ccccc3N)ccc2O[C@H]1CN(C)Cc1ccc(C(F)(F)F)cc1` is 1.41% [at 21 µM] (inactive); for `CC1(C(=O)NS(=O)(=O)c2ccccc2C(F)(F)F)CCN1C(=O)CCc1ccccc1` (stereo not drawn) it is -2.6% (inactive).
Next, `O=C(NNc1c(F)c(F)cc(F)c1F)C1CCN(S(=O)(=O)c2ccccc2F)CC1`: -10.5% (inactive); `C[C@H](CO)N1C[C@H](C)[C@H](CN(C)C(=O)Nc2cccc3ccccc23)OCCCC[C@H](C)Oc2ccc(NS(=O)(=O)c3cn(C)cn3)cc2C1=O`: 0.574% (inactive).

For the origin of these results see PubChem BioAssay AID687020 (Broad Institute, 2013).
